# FECH block: human FECH heme synthesis enzyme inhibition | P22830 | calls only at 10 µM (by protocol) | AID 1671448 | hit rate 3.3% among 20,000 | purified FECH, Ni-mesoporphyrin absorbance 550 nm;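 active = enzyme reaction rate more than 3 SD below the solvent-only control wells on the same plate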;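 also: lower slope than DMSO wells means FECH inhibition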
# Target sequence (P22830 whole entry, looked up): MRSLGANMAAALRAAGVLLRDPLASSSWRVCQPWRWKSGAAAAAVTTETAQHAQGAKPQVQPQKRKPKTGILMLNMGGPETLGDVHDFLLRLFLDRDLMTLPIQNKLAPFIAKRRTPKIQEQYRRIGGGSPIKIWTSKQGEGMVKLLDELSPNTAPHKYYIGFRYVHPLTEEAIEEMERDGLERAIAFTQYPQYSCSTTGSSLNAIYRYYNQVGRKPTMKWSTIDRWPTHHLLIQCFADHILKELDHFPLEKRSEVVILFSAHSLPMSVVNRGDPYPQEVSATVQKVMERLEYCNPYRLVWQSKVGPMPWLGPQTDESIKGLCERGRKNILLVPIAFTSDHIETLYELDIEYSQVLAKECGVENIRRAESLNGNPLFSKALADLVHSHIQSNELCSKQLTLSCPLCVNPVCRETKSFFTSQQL
# An asterisk follows results filed as active; i = inactive; + = active, no number. Shown is part of a subset that was picked to be rich in hits.
SMILES,FECH block
CN1CC(=O)N(CC(=O)Nc2cccc(-c3ccno3)c2)c2ccccc2C1=O,i
COC[C@H]1CCCN1Cc1ccc(C(=O)Nc2nc(C)n(C)n2)cc1,i
CCOCCCNC(=O)C1c2c(n(C)c3ccccc23)SCC(=O)N1CCc1ccsc1 (configuration not stated),i
CCc1ccccc1NCc1nc2nc3c(c(=O)n2[nH]1)CCC3,+
COc1cccc(S(=O)(=O)N2CCN(Cc3nc4cccnc4n3-c3cccc(F)c3)CC2)c1,+
Cc1cc(N(C)C)nc(N2CCN(S(=O)(=O)c3ccccc3)CC2)n1,+
Cc1cccc(N(Cc2nc3nc(C)cc(C)n3n2)C(=O)c2cccc(Cl)c2)c1,+
O=C1CC(c2cccc(Cl)c2)=Nc2ccccc2N1,i
Cc1cc(C)n(CCNC(=O)c2cccc3ccnn23)c(=O)n1,i
Cc1cc(C)n(CCC(=O)N(C)Cc2noc(CC(C)C)n2)c(=O)n1,i
Cc1ccccc1C1CCCN1C(=O)c1cc(Cn2ccc3ccccc32)[nH]n1 (configuration not stated),i
O=C(NCC1(Cn2ccnc2)CC1)C1CCOC1 (configuration not stated),i
CNC(=O)c1ccc(C2CCCN2C(=O)c2cnc3ccnn3c2C)s1 (configuration not stated),i
COc1cc(OC)cc(C(=O)Nc2cc(C)nn2-c2ncnc3c2cnn3-c2ccc(F)cc2)c1,i
Cc1cc(NC(=O)COc2ccc(C(C)C)cc2)n(-c2ncnc3c2cnn3-c2cccc(C)c2C)n1,+
Cc1nnc(SCCCn2cnc(-c3ccccc3)c2C2CCOC2)s1 (configuration not stated),i
COc1cc(-c2n[nH]c(CCc3ccccc3)n2)ccn1,i
O=C(NCCc1ccccc1)c1cccn1-c1nnc(N2CCCCC2)s1,+
CCc1ccc(Cn2c(CNS(=O)(=O)c3ccc(CC)cc3)nc3cccnc32)cc1,i
CCc1cnc(C)nc1NCCNc1nc(C)cc(=O)[nH]1,i
CC(c1cccc(-c2ccc3nc[nH]c3c2)c1)N(C)C (configuration not stated),i
CCOC(=O)CCc1c(C)nc2nc(CNc3ccc(F)cc3)[nH]n2c1=O,i
CCOc1ccccc1C(=O)Nc1ccccc1SCc1cc(=O)n2c(ncn2C(C)C)n1,i
CC(C)c1cc(=O)n2[nH]c(CNc3ccc(Br)cc3)nc2n1,+
CCN(CC(=O)Nc1c(C)nn(CC)c1C)Cc1noc(C)n1,i
SMILES,FECH block
CCCc1cc(=O)n2[nH]c(CNc3ccc(CC)cc3)nc2n1,i
Fc1ccc(Nc2nc(N3CCCCC3)nc3c2cnn3-c2ccccc2)cc1,i
O=C(CNCCCN1CCOCC1)NC1CCCCCCC1,i
O=c1cc(CNc2ccc(F)cc2)nc2nc(NCc3ccc(F)cc3)[nH]n12,i
Cc1cccc(OCC(=O)Nc2ccc(C)c(OCc3cc(=O)n4cccc(C)c4n3)c2)c1,+
NC(=O)c1ccnc(N2CC[C@@H](N3CCOCC3)[C@H](O)C2)c1,i
O=C(NCc1ccccc1)c1nc[nH]c1C(=O)N1CCCCCC1,i
O=C(CN1C(=O)c2ccccc2S1(=O)=O)NCc1ccc2c(c1)OCO2,i
CCn1c(=O)n(CCOc2ccc(F)cc2)c(=O)c2cnc(-c3ccc(Cl)cc3)nc21,+
COc1ccc2cc(C(=O)C3CCCN(CCCn4nnnc4C)C3)ccc2c1 (configuration not stated),i
O=c1cc(CNc2cccc(Cl)c2)nc2nc(NCc3ccccc3)[nH]n12,i
COc1ccc(N2C(=O)CCS2(=O)=O)cc1S(=O)(=O)NCc1ccc(C)cc1,i
CCc1c(C)nc2ncnn2c1Sc1ccc(NC(=O)c2cccs2)cc1,i
c1cc(-c2nccc3occc23)c2cc[nH]c2c1,i
O=C(NCc1ccccn1)c1nc[nH]c1C(=O)NCc1ccccc1,+
COc1ccc(S(=O)(=O)NCCn2c(-c3ccccc3)nc3cccnc32)cc1OC,+
Cc1ccc(NC(=O)CN2CCN(Cc3ccc(F)cc3)S2(=O)=O)cc1C,i
CN(C)C1CCCN(Cc2nnc(C3CC3)o2)CC1 (configuration not stated),i
Cc1nnc(SCC(=O)NCCCc2nc3ccc(Cl)cc3[nH]2)s1,i
NC1(C(=O)O)CCN(Cc2ccc(OCC(=O)N3CCCCC3)cc2)C1 (configuration not stated),i
CCc1cc(CN(C)C2CCN(C(=O)c3ccccn3)CC2)on1,i
O=S(=O)(NCCn1c(C(F)(F)F)nc2cccnc21)c1ccc(Br)cc1,i
CCOC(=O)c1ccccc1NC(=O)CN1CCN(Cc2ccccc2C)S1(=O)=O,i
Cc1ccc(NCc2cc(=O)n3[nH]c(NCc4ccccc4)nc3n2)c(C)c1,i
CC(Cn1ccnc1)NCc1noc(C2CCCC2)n1 (configuration not stated),i
CC(C)CC(=O)Nc1nc2n(n1)C(c1ccc(Cl)cc1)C=C(c1ccc(Cl)cc1)N2 (configuration not stated),+

# Screening data as filed in PubChem.
